Measured values as given in PubChem BioAssay AID720628 (The Scripps Research Institute Molecular Screening Center, 2013).
This is one part of the list. A number with no mark means an inactive call. The source made the active and inactive calls.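 Rule for the calls: active = inhibition above the campaign cutoff, the mean of compounds within control limits plus 3 SD (cut at about 14% in these data); inactive = the rest.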

What follows are compounds tested against Fibrinogen beta chain (Homo sapiens) (UniProt P02675) (assay: inhibitors of Tn7 peptide binding to fibrin DD(E), confirmation, biochemical, fluorescence polarization, human fibrin, Tn7 probe (AID 720628;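 note: 100% = median FP of high control wells holding Aha-Tn7 inhibitor peptide; displacers lower polarization since freed probe rises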)). Conditions: FP displacement of TRITC-Tn7 peptide from DD(E); at 8.3 µM; active compounds read high; 0% set at plate's compound-well median.
Sequence of Fibrinogen beta chain (Homo sapiens) (P02675 whole entry, looked up): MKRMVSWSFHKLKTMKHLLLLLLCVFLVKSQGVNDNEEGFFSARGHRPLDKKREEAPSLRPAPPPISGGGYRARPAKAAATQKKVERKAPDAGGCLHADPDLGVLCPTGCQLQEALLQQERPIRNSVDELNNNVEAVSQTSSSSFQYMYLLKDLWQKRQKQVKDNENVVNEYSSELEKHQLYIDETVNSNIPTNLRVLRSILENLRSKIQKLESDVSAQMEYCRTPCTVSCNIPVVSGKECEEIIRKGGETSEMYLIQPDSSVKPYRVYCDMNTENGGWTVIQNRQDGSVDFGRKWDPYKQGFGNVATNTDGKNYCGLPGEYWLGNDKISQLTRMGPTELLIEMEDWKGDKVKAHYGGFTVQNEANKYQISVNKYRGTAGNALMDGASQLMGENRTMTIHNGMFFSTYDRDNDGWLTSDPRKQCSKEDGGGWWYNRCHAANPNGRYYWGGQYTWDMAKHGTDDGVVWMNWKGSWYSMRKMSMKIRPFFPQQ

SMILES | inhibition
Cc1nn(C)cc1N1C(=O)c2cccc3c(N)ccc(c23)C1=O | 12.5%
COc1ccc(S(=O)(=O)c2c[nH]c(=S)[nH]c2=O)cc1Cl | -1.93%
CN1C(=O)c2cccc3c(N)ccc(c23)C1=O | 30.8% (active)
c1cc(-c2nn[nH]n2)ccc1CN1CCCCC1 | -9.45%
CC(C)(C)c1cc(CN2CCN(CCC#N)CC2)cc(C(C)(C)C)c1O | 3.96%
COc1cc(C(=S)N2CCOCC2)ccc1O | 8.15%
COc1ccc(N=Nc2c(-c3ccc(OC)cc3)[nH]oc2=O)cc1 | -2.03%
COc1cccc(N2CC(NS(=O)(=O)c3cccs3)CC2=O)c1 (centres undefined) | 0.77%
OC(c1ccccc1)c1nc(-c2cnc3ccccc3c2)cs1 (centres undefined) | 7.29%
Cc1cc2nc3c(=O)n(Cc4ccccc4)c(=O)[nH]c3nc2cc1N | -4.02%
Oc1ccc2ccc3cccc[n+]3c2c1 | 20.3% (active)
Cn1c(CC(=O)NNC(=O)c2ccccc2F)nc2ccccc21 | 4.13%
O=C(NCc1ccccc1)c1cccc(NC(=O)C2CCCCC2)c1 | 4.29%
O=C(/C=C/c1ccccc1[N+](=O)[O-])NCC1CCCO1 (centres undefined) | 9.76%
Cc1cc2nc3c(=O)[nH]c(=O)nc-3n(C[C@H](O)[C@H](O)[C@H](O)CO)c2cc1C | 53.3% (active)
Cc1nnc2n1N=C(c1ccc3c(c1)NC(=O)CO3)CS2 | -7.07%
O=C(CSc1nnc(-c2ccccn2)n1-c1ccc(Cl)cc1)Nc1ccccc1-c1ccccc1 | 2.95%
COc1ccc(-c2nc(CCNC(=O)c3ccc(Br)o3)cs2)cc1 | 1.25%
CN1c2ccc(C=O)c3c(C=O)ccc(c23)N(C)C1(C)C | 1.94%
O=C(COC(=O)/C=C/c1ccc(OC(F)F)cc1)NC1CCCCC1 | 6.98%
O=C(Nc1ccon1)c1sc2ccccc2c1Cl | 6.87%
O=C(COC(=O)c1ccc([N+](=O)[O-])cc1Cl)NC(=O)c1ccccc1 | 2.79%
CCOc1ccc(Nc2oc(Cc3ccccc3)nc2C#N)cc1 | -1.34%
C#CCNc1ccc(C(=O)OCC)cc1 | 19.9% (active)
